# Measurements reported in the supplement of paper PMC10849652.
# Targets with a hit are over-represented here; the source holds about 7,900 in all. About 0.6% of all pairs of compound and target were hits. Values without a mark were called inactive.
# Key:
# Assay in all cases: log2 fold change, soluble protein after heating vs DMSO (PISA); higher = thermal stabilisation; K562 cells, 10 uM, 30 min; active = over 0.2 and 3.5 SD of the protein, either way, in both replicates (recomputed)
# [1] = compound: Cc1ccc(NC(=O)c2ccc(CN3CC[C@H](N(C)C)C3)c(C(F)(F)F)c2)cc1Nc1nccc(-c2cncnc2)n1 [bafetinib]
# In short: (§1)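 Thermal stability values are relative to control samples and come from duplicates. They are expressed as log2 fold changes. For measurement, K562 cells (2×10^6 cells/mL) received 10 μM compound for 30 min, and aliquots were heated for 3 min over 48°C-58°C, pooled, and extracted at 4°C in PBS with 0.5% NP-40. Soluble protein, the supernatant after 21,000xg for 90 min, was quantified by TMTpro 16plex LC-MS/MS with equalised channel sums.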
# [2] = compound: Cc1cccc(CC(=O)N2CCc3c2ccc(-c2cn(C)c4ncnc(N)c24)c3F)n1
# In short: as §1
# [3] = compound: Cc1cn(-c2cc(NC(=O)c3ccc(C)c(Nc4nccc(-c5cccnc5)n4)c3)cc(C(F)(F)F)c2)cn1 [nilotinib]
# In short: as §1
# [4] = compound: Cc1nc(Nc2n[nH]c3c2CN(C(=O)N[C@H](CN(C)C)c2ccccc2)C3(C)C)c2sccc2n1
# In short: as §1
# [5] = compound: Cc1nc(Nc2ncc(C(=O)Nc3c(C)cccc3Cl)s2)cc(N2CCN(CCO)CC2)n1 [dasatinib]
# In short: as §1
# [6] = compound: Cc1ncc(-c2ccnc(Nc3ccc(S(C)(=O)=O)cc3)n2)n1C(C)C
# In short: as §1
# [7] = compound: Cn1cc(-c2ccc3c(c2)CCN3C(=O)Cc2cccc(C(F)(F)F)c2)c2c(N)ncnc21
# In short: as §1
# [8] = compound: Cn1cc(-c2ccc3nnc(C(F)(F)c4ccc5ncccc5c4)n3n2)cn1
# In short: as §1
# [9] = compound: Cn1cncc1[C@@](N)(c1ccc(Cl)cc1)c1ccc2c(c1)c(-c1cccc(Cl)c1)cc(=O)n2C [tipifarnib]
# In short: as §1
# [10] = compound: FC(F)(F)c1ccc(/C=C/c2nc(COc3ccc(CCCCn4ccnn4)cc3)co2)cc1 [mubritinib]
# In short: as §1
# [11] = compound: NC(=O)Nc1cc(-c2cccc(F)c2)sc1C(=O)N[C@H]1CCCNC1
# In short: as §1
# [12] = compound: NC(=O)c1cnc(N[C@@H]2CCCC[C@@H]2N)nc1Nc1cccc(-n2nccn2)c1
# In short: as §1
# [13] = compound: NC1(c2ccc(-c3nc4ccn5c(=O)[nH]nc5c4cc3-c3ccccc3)cc2)CCC1
# In short: as §1
# [14] = compound: NCC(=O)Nc1ccc(-n2nc(C(F)(F)F)cc2-c2ccc3c(ccc4ccccc43)c2)cc1
# In short: as §1
# [15] = compound: Nc1ccccc1NC(=O)c1ccc(CNC(=O)OCc2cccnc2)cc1 [entinostat]
# In short: as §1
# [16] = compound: O=C(CCCCCCC(=O)Nc1ccccc1)NO [vorinostat]
# In short: as §1
# [17] = compound: O=C(CCCCCCNC(=O)c1cnc(N(c2ccccc2)c2ccccc2Cl)nc1)NO [citarinostat]
# In short: as §1
# [18] = compound: O=C(O)c1ccc2c(c1)nc(Nc1cccc(Cl)c1)c1ccncc12 [silmitasertib]
# In short: as §1
# [19] = compound: O=C1NC(=O)C(c2cnc3ccccn23)=C1c1cn2c3c(cc(F)cc13)CN(C(=O)N1CCCCC1)CC2
# In short: as §1
# [20] = compound: c1cc(OCCN2CCCCC2)cc(-c2n[nH]c3ccc(-c4nnc[nH]4)cc23)c1
# In short: as §1
# UniProt Q96A72, sequence (Q96A72 whole entry, looked up): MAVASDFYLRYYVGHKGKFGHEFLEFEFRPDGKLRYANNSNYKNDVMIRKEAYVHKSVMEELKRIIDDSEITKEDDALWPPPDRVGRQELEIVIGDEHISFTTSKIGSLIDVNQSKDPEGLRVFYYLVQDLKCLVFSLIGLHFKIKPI
# UniProt Q13257, sequence (Q13257 whole entry, looked up): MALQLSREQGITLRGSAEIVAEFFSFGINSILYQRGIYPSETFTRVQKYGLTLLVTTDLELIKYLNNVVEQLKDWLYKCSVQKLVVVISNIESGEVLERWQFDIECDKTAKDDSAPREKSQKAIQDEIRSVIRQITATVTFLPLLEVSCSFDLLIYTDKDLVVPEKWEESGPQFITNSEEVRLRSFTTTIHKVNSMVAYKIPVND
# UniProt Q07820, sequence (Q07820 whole entry, looked up): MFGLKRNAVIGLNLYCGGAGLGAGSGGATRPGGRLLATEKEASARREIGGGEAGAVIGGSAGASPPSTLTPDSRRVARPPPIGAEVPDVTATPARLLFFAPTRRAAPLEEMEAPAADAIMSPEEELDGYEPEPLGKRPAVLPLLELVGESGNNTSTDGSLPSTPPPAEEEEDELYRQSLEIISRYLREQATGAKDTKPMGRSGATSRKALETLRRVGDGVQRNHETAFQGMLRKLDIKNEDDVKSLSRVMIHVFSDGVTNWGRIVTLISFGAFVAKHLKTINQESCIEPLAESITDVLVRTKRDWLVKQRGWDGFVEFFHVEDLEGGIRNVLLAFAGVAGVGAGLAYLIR
# UniProt Q9H6V9, sequence (Q9H6V9 whole entry, looked up): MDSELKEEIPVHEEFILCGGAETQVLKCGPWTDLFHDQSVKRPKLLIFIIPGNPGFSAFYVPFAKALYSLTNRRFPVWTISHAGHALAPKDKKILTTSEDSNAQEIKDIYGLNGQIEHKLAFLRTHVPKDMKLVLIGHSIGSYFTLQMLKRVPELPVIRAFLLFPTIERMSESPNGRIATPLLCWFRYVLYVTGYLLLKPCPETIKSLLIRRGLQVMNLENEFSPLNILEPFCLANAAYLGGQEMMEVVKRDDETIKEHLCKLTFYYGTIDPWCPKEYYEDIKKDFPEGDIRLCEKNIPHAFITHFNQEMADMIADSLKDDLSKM
# UniProt Q8IYU8, sequence (Q8IYU8 whole entry, looked up): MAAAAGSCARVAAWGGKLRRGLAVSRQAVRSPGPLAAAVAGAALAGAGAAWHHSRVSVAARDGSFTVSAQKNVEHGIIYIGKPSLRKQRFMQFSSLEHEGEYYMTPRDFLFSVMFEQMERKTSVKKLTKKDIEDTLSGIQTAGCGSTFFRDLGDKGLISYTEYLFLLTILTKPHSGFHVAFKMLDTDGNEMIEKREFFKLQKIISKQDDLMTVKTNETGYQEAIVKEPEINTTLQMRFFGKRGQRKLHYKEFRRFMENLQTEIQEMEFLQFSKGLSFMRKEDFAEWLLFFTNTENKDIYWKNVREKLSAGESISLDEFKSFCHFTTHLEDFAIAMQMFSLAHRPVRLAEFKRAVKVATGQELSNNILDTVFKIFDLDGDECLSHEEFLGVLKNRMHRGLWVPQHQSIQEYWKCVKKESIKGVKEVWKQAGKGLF
# UniProt Q8NE86, sequence (Q8NE86 whole entry, looked up): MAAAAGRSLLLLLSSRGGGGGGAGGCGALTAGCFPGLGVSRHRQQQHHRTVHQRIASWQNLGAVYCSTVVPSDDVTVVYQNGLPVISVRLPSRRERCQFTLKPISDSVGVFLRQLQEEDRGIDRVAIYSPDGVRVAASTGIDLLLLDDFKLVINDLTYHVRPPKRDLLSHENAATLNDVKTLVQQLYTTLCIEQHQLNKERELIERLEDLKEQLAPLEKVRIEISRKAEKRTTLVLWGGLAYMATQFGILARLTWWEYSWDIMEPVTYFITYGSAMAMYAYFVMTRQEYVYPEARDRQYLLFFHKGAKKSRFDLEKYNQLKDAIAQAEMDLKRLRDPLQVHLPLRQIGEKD
# UniProt O43318, sequence (O43318 whole entry, looked up): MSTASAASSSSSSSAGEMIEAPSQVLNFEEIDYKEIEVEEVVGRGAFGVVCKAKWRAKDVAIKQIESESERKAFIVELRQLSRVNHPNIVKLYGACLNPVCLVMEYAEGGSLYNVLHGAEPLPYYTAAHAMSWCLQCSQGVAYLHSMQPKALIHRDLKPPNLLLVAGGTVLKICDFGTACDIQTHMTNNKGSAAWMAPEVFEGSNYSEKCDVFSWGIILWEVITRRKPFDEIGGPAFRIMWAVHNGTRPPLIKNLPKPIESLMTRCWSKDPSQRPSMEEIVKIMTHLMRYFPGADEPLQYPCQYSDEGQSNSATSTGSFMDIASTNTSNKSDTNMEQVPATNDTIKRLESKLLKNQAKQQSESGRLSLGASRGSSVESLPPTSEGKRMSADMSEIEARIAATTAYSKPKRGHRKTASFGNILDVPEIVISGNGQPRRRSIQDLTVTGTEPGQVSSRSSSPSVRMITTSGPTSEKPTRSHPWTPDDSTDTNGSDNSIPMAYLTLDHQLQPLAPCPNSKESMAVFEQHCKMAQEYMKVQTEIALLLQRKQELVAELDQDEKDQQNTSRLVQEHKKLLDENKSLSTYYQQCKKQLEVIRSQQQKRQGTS
# UniProt Q9BRT3, sequence (Q9BRT3 whole entry, looked up): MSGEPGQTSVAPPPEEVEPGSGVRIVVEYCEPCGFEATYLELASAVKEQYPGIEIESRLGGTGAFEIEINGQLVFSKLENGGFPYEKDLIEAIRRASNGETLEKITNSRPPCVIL
Target,log2 fold change [1],log2 fold change [2],log2 fold change [3],log2 fold change [4],log2 fold change [5],log2 fold change [6],log2 fold change [7],log2 fold change [8],log2 fold change [9],log2 fold change [10],log2 fold change [11],log2 fold change [12],log2 fold change [13],log2 fold change [14],log2 fold change [15],log2 fold change [16],log2 fold change [17],log2 fold change [18],log2 fold change [19],log2 fold change [20]
LDAH isoform 2 (UniProt Q9H6V9),-0.188,-0.027,0.175,-0.122,-0.215,-0.035,0.082,-0.025,0.076,0.094,-0.049,0.018,0.979 (active),-0.041,0.014,-0.011,0.061,0.014,-0.16,-0.057
MAGOHB (UniProt Q96A72),-0.015,-0.007,-0.019,-0.042,0.007,0.138,-0.017,0.024,0,0.04,-0.081,0.177,-0.039,-0.132,0.016,-0.023,0.043,-0.006,0.002,-0.089
MAP3K7 (UniProt O43318),0.029,0.085,-0.105,-0.028,-0.038,0.059,-0.095,-0.026,-0.064,0.046,-0.162,0.033,-0.141,-0.086,0.035,0.033,0.063,0.004,0.091,-0.068
MICU2 (UniProt Q8IYU8),-0.142,0.092,-0.052,-0.067,-0.102,-0.001,-0.022,-0.05,0.022,-0.155,-0.095,-0.075,-0.121,-0.006,-0.014,0.073,0.042,0.076,0.04,-0.141
MCL1 (UniProt Q07820),-0.181,-0.017,0.015,-0.053,0.068,-0.079,-0.021,-0.158,0.109,0.001,-0.074,-0.33,-0.093,-0.039,0.072,0.011,-0.079,0.034,-0.112,0.142
MAD2L1 (UniProt Q13257),-0.054,0.018,-0.082,-0.042,-0.06,-0.012,-0.001,0.009,-0.055,0.042,-0.013,-0.09,-0.193,-0.124,0.036,0.021,0.014,0.072,-0.032,0.006
MIEN1 (UniProt Q9BRT3),0.023,-0.013,-0.029,-0.037,-0.041,-0.08,0.08,0.139,0.083,0.018,0.045,0.003,-0.013,0.001,0.016,-0.042,-0.007,0.004,-0.131,0.057
MCU (UniProt Q8NE86),-0.173,0.032,-0.017,0.128,-0.055,-0.026,-0.03,0,-0.005,0.024,0.005,-0.059,-0.142,-0.131,0.034,-0.013,0.075,-0.007,-0.034,-0.052
